Among all 310,000 compounds or so, about 2,200 (0.71%) showed an effect of 50% or more. Effects have a minus sign here. Only a selection was taken, and strong results are over-represented in it overall.

human ether-à-go-go-related gene (hERG) potassium channel, sequence (Q12809 whole entry, looked up): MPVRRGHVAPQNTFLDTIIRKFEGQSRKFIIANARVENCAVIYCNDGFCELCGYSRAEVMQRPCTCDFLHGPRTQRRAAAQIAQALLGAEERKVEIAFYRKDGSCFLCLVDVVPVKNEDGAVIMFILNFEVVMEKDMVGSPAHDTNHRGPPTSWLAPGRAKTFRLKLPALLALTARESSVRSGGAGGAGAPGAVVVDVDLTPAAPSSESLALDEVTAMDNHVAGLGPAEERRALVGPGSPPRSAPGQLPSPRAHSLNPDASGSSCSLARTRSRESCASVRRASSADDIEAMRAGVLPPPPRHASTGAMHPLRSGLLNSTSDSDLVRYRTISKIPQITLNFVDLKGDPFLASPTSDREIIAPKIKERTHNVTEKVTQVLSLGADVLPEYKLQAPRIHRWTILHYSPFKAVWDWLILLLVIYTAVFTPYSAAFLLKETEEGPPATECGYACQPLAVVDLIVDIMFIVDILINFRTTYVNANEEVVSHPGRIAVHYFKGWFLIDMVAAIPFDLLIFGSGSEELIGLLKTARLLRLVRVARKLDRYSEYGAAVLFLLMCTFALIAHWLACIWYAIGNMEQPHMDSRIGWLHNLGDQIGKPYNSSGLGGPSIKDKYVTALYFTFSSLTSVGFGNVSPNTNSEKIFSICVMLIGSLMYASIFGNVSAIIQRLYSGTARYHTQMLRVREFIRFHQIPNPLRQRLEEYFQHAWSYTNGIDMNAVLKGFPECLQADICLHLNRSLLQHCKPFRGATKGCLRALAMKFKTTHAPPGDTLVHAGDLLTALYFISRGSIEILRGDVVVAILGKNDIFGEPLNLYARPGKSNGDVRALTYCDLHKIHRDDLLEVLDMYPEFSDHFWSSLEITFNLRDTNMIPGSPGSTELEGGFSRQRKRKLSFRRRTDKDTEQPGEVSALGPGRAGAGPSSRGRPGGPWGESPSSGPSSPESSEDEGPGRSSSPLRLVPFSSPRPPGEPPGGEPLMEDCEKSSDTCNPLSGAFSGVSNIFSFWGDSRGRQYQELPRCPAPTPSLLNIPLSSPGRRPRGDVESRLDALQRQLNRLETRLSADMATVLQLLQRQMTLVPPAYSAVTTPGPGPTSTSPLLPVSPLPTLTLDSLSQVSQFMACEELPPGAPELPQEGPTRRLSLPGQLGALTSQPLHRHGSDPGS

The assay has as its target human ether-à-go-go-related gene (hERG) potassium channel (human, UniProt Q12809). Kind of assay: primary screen, population patch clamp on CHO cells stably expressing hERG; higher = less effect of the substance.
As to `CCOC(=O)CCNC(=O)N1CCCC(CNS(=O)(=O)Cc2ccccc2)C1` (stereo not drawn), the “hERG current change (%, negative = inhibition) at 1uM” value is listed as 8.76%.

As to `OC(CN1C2=NCCN2c2ccccc21)c1ccc(Br)cc1` (stereo not drawn), the “hERG current change (%, negative = inhibition) at 1uM” value is -63%.

Regarding `C=CCn1c(SCC(=O)Nc2ccc(C(=O)OCC)cc2)nnc1-c1cccs1`, the “hERG current change (%, negative = inhibition) at 1uM” value is recorded as 12.3%.

For the compound `CC1CCN(CC(O)COc2ccc(F)cc2)CC1` (stereo not drawn), the “hERG current change (%, negative = inhibition) at 1uM” value worked out at -13.3%.

On to `COc1ccc(CN2CCC(n3nccc3NC(=O)C3CCCC3)CC2)c(OC)c1`, for which the “hERG current change (%, negative = inhibition) at 1uM” value is -70.6%.

In the case of `Cc1ccc(C(=O)N/C(=C\c2ccccc2)C(=O)NCCN2CCOCC2)cc1`, the “hERG current change (%, negative = inhibition) at 1uM” value turned out to be -38.7%.

As for `CCN1CCN(c2nc(Nc3cccc(C)c3)nc(N)c2[N+](=O)[O-])CC1`, the “hERG current change (%, negative = inhibition) at 1uM” value was -36.9%.

As for `Cc1ccc(C2CCN(C(=O)Nc3ccccc3)C2)cc1` (stereo not drawn), the “hERG current change (%, negative = inhibition) at 1uM” value amounted to 11.5%.

On to `O=C(NCC(c1ccco1)N1CCc2ccccc2C1)c1ccc([N+](=O)[O-])cc1` (stereo not drawn), for which the “hERG current change (%, negative = inhibition) at 1uM” value is -7.15%.

Take `CCn1c(C)[n+](CCOCC[n+]2c(C)n(CC)c3cc(Cl)c(Cl)cc32)c2cc(Cl)c(Cl)cc21.[I-]`: the “hERG current change (%, negative = inhibition) at 1uM” value is given as 8.45%.

With `COc1ccc(CCN2CC(C(=O)NCc3ccc(F)cc3)CC2=O)cc1OC` (stereo not drawn), the “hERG current change (%, negative = inhibition) at 1uM” value is recorded as 6.95%.

For the compound `Cc1cc(C[n+]2ccsc2N)c2ncccc2c1.[Br-]`, the “hERG current change (%, negative = inhibition) at 1uM” value was found to be -20.1%.

On to `Cc1ccc(C(=O)NCCN2C3=NC[C@H](C(C)C)N3C[C@H]2Cc2ccc(O)cc2)cc1Br`, for which the “hERG current change (%, negative = inhibition) at 1uM” value was 0.0506%.

As for `COc1ccc(C(=O)N/C(=C\c2ccccc2)C(=O)NCCCn2ccnc2)cc1`, the “hERG current change (%, negative = inhibition) at 1uM” value is recorded as -18.2%.

On to `Clc1ccc(C[n+]2cc(-c3ccccc3)n3c2CCC3)cc1.[Cl-]`, for which the “hERG current change (%, negative = inhibition) at 1uM” value came to 7.34%.

In the case of `COc1cc(-c2nc3cnccc3n2C)cc(OC)c1OC`, the “hERG current change (%, negative = inhibition) at 1uM” value is listed as 2.44%.

Turning to `Cc1nc2ccccc2c(=O)n1NC(=O)/C=C/c1ccccc1`, the “hERG current change (%, negative = inhibition) at 1uM” value came to -0.535%.

Regarding `CCOC(=O)c1cnc(N)nc1C(F)(F)F`, the “hERG current change (%, negative = inhibition) at 1uM” value came out at -2.92%.

Regarding `COc1ccc(-c2coc3c(CN4CCCCC4C)c(O)ccc3c2=O)cc1` (stereo not drawn), the “hERG current change (%, negative = inhibition) at 1uM” value stood at 7.15%.

`Cc1cc(C)c(CN2CCC(n3nccc3NC(=O)c3ccccc3Cl)CC2)cc1C`: the “hERG current change (%, negative = inhibition) at 1uM” value is 1.2%.

As for `CCCN1CCN(CC(=O)Nc2nc3ccccc3s2)CC1`, the “hERG current change (%, negative = inhibition) at 1uM” value is recorded as -17.9%.

Regarding `Cc1cc(S(=O)(=O)Nc2ccc(C(=O)NCCCN3CCOCC3)cc2)ccc1F`, the “hERG current change (%, negative = inhibition) at 1uM” value was 19.8%.

For the compound `CCCCCCCNC1=CC(=O)CC(c2ccccc2)C1` (stereo not drawn), the “hERG current change (%, negative = inhibition) at 1uM” value was -63.2%.

In the case of `O=c1[nH]c2ccccc2n1C1CCCCC1`, the “hERG current change (%, negative = inhibition) at 1uM” value was found to be 7.5%.

For `OC1(Cc2cc(-c3ccccc3)no2)CCN(CCCc2ccccc2)CC1`, the “hERG current change (%, negative = inhibition) at 1uM” value is given as -55.5%.

As to `Cc1ccc(NC(=O)/C(C#N)=C/c2ccsc2)c(C)c1`, the “hERG current change (%, negative = inhibition) at 1uM” value came out at 15.6%.

Consider `COc1ccccc1C(=O)Nc1ccnn1C1CCN(C(C)CSC)CC1` (stereo not drawn), for which the “hERG current change (%, negative = inhibition) at 1uM” value is on record as -10.6%.

For `Clc1ccc(SCCOCCN2CCCCCC2)cc1.O=C(O)C(=O)O`, the “hERG current change (%, negative = inhibition) at 1uM” value was -20.6%.

Regarding `Cc1cccc(NS(=O)(=O)c2ccc3c(c2)NC(=O)CC(=O)N3)c1`, the “hERG current change (%, negative = inhibition) at 1uM” value was 18.4%.

As to `CC(C)c1csc(CN2CCN(Cc3ccc(F)cc3)C(CCO)C2)n1` (stereo not drawn), the “hERG current change (%, negative = inhibition) at 1uM” value is -4.26%.

As to `CCCCCn1c(N2CCN(Cc3ccccc3)CC2)nc2c1c(=O)[nH]c(=O)n2C`, the “hERG current change (%, negative = inhibition) at 1uM” value is given as -77%.

Regarding `O=C(N/C(=C/c1ccccc1)C(=O)N1CCCCC1)c1ccc(Br)o1`, the “hERG current change (%, negative = inhibition) at 1uM” value was -0.572%.

Consider `O=C(CN(C(=O)C1COc2ccccc2O1)c1ccccc1)NCC1CCCO1` (stereo not drawn), for which the “hERG current change (%, negative = inhibition) at 1uM” value came to -9.34%.

In the case of `COc1ccc(/C=C(\NC(=O)c2ccc([N+](=O)[O-])cc2)C(=O)NCCCN2CCOCC2)cc1`, the “hERG current change (%, negative = inhibition) at 1uM” value worked out at -41%.

Turning to `CC(C)(C)NC(=S)N/N=C\c1ccc(-c2ccc([N+](=O)[O-])cc2)o1`, the “hERG current change (%, negative = inhibition) at 1uM” value amounted to 13.3%.

As to `CC(=O)Nc1ccc2oc(C)nc2c1`, the “hERG current change (%, negative = inhibition) at 1uM” value is reported as 22.4%.

Consider `CCC(=O)N1CCN(c2ccnc3cc(Cl)ccc23)CC1`, for which the “hERG current change (%, negative = inhibition) at 1uM” value stood at -25.7%.

Turning to `COc1ccc(S(=O)(=O)Nc2ccc(NC(C)=O)cc2)cc1Cl`, the “hERG current change (%, negative = inhibition) at 1uM” value is listed as 10.3%.

As to `CCOc1ccc(CN2CCN(CCCc3ccccc3)C(CCO)C2)cc1` (stereo not drawn), the “hERG current change (%, negative = inhibition) at 1uM” value is reported as -75.8%.

Take `CC(=O)N1C(=O)C2(C(C#N)=C(N)Oc3c2c(C)nn3-c2ccccc2)c2ccccc21` (stereo not drawn): the “hERG current change (%, negative = inhibition) at 1uM” value was determined as 11%.

Take `O=C(CN1C(=O)c2cccnc2Oc2ccc(Cl)cc21)Nc1ccc(F)cc1`: the “hERG current change (%, negative = inhibition) at 1uM” value amounted to 14.1%.

In the case of `CC1(C)CN(c2ccc(C(=O)c3ccccc3)cc2)C1=O`, the “hERG current change (%, negative = inhibition) at 1uM” value came to 6.95%.

As for `CCc1ccc(NC2=CC(=O)CC(c3ccco3)C2)cc1` (stereo not drawn), the “hERG current change (%, negative = inhibition) at 1uM” value is recorded as 12.9%.

With `CCOc1ccccc1CN1CCC(CO)(CCOc2ccccc2)CC1`, the “hERG current change (%, negative = inhibition) at 1uM” value is -66.8%.

Turning to `CS(=O)(=O)Nc1ccc(C(=O)Nc2ccccc2C(=O)NCc2ccco2)cc1`, the “hERG current change (%, negative = inhibition) at 1uM” value is on record as -58%.
